Reference: PubChem BioAssay
Records with an inconclusive call do not appear. Calls of active or inactive are those of the source.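 The calls were made as follows, unless noted: active = viability at or under a set limit in both replicates, limit being median viability minus 3 SD (cut at about 48% in these data, passing the limit was not always enough); inconclusive = at or under the limit in just one replicate; inactive = at or above the limit in both replicates.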

Legend:
[1] = reducers of endogenous Her2 protein level, primary screen, SKBR3 breast tumor cells, AlphaScreen, ATP viability (AID 461;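 active = Her2 level under about 52% in both replicate screens, with viability over 70% of control, limit read from the data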;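 as to Her2 level: lower value means less Her2 protein in the cells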;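 as to viability: percent of carrier control wells set as 100% viability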); details: 18-24 h, measured here: SKBR3 viability, ATP luminescence, at 10 µM
[2] = molecular target: Receptor tyrosine-protein kinase erbB-2 (Homo sapiens) (UniProt P04626); assay: as above; details: 18-24 h, at 10 µM, stronger effect = lower value
[3] = SK-BR-3 cell growth inhibitors, pilot screen, 24 h, human (AID 572;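 active = viability at or below 10% of carrier control in both of two separate runs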;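 also: compound exposure lasted between 18 and 24 h rather than exactly 24 h; 100% = carrier-treated control wells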); details: SK-BR-3 viability, CellTiter-Glo luminescence, at 10 µM, stronger effect = lower value
[4] = HUVEC growth inhibition – cell-based, human, primary screen (AID 575;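 active = viability at or below 30% in both replicate assays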;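 also: 100% = median of untreated cell wells with 0.1% DMSO on each plate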); details: HUVEC proliferation, CellTiter-Glo luminescence, 72 h; at 10 µM; stronger effect = lower value
[5] = growth inhibitors of H69AR lung tumor, primary screen, human, duplicate replicates (AID 580); details: H69AR lung tumor cells viability, ATP luminescence, 72 h; at 10 µM; stronger effect = lower value;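 also: 100% = mean luminescence of untreated wells and 0% = no signal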
[6] = reversal of MRP1-mediated doxorubicin resistance, pilot screen, H69AR cells, doxorubicin co-treatment (AID 601;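 active = viability loss from added drug above about 55%, and viability with drug at most 40%, in both replicates, limit read from the data, passing the limit was not always enough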); details: CellTiter-Glo, 72 h, at 10 µM; for differential viability (reversal): stronger effect = higher value
[7] = 384-well plate pilot, post-Golgi transport modulator project, inhibition of yeast transport mutant growth (AID 636; in the data active = inhibition above about 31%); details: absorbance 615 nm, about 18 h, stronger effect = higher value
[8] = growth suppression of yeast trafficking mutant, preliminary HTS, modulators of trafficking downstream of Golgi apparatus project, 1536-format plate, OD 615 nm (AID 637; in the data active = inhibition above about 30%); details: yeast transport mutant growth, absorbance 615 nm, 18 h; stronger effect = higher value
[9] = OD615 S. cerevisiae growth inhibition, permissive medium, pilot counter-assay, permissive growth control for S. cerevisiae lifespan shortening project (AID 705;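 active = growth inhibition above 25% in both replicates, a cutoff set 3 SD above the mean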); details: OD615, 24 h, at 10 µM, stronger effect = higher value
[10] = Restrictive medium S. cerevisiae growth inhibition, OD615, pilot screen of yeast lifespan reduction project, restrictive growth control (AID 706;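 active = growth inhibition above a set limit, 3 SD over mean compound inhibition, in both replicates, cut at about 43% in these data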;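 also: modified DeaD lifespan yeast strain shifted to restrictive glucose medium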); details: OD615, 48 h, at 10 µM, stronger effect = higher value
[11] = viability gain of MRP-1-high H69AR cells under doxorubicin, pilot screen, MRP-1 activator project, CellTiter-Glo, duplicate (AID 807;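 active = viability increase at or above a cutoff of the median across tested compounds plus 3 SD, cut at about 8.5% in these data, passing the limit was not always enough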;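 also: compound pretreatment 18-22 h then 72 h combined with doxorubicin; 0% = doxorubicin alone and 100% = vehicle without doxorubicin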); details: H69AR viability with doxorubicin, CellTiter-Glo luminescence; at 10 µM; stronger effect = higher value
[12] = growth suppression of beta-catenin knockout HCT116, pilot screen, human colon tumor cells (AID 823;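 active = cell viability at or below a set limit in both duplicate runs, the limit being the all-compound median minus 4 SD, cut at about 23% in these data, passing the limit was not always enough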;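 also: 0% = wells killed by 20 µM Hyamine and 100% = untreated DMSO cell wells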); details: CellTiter-Glo, 60 h, at 10 µM, stronger effect = lower value
[13] = growth suppression of PTEN-deleted HCT116, pilot screen, cell-based, HCT116 clonal line, CellTiter-Glo (AID 824;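 active = viability at or below 27.92% in each of two runs, the all-compound median minus 4 SD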;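 also: 0% = 20 µM Hyamine control and 100% = vehicle cell control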); details: 60 h, at 10 µM, stronger effect = lower value
[14] = inhibitors of the yeast RAM network, pilot screen, dse1pr::URA3 reporter, 5-FOA selection (AID 869;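 active = inhibition over a set limit, the all-compound mean plus 3 SD, in both replicate runs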;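 also: 0% = DMSO wells with no growth and 100% = 10 µM 1-NA-PP1 with full growth; RAM network block rescues cells from 5-FOA so hits raise OD615 growth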); details: S. cerevisiae dse1pr::URA3 5-FOA growth, OD615, 2 d; at 10 µM; stronger effect = higher value; strain carries analog-sensitive mutant Cbk1 kinase
[15] = RAM signaling pathway blockade in yeast – S. cerevisiae, Pdr1DBD-CYC8 efflux-inhibited sensitized strain, primary screen (AID 1298;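 active = RAM network inhibition above 8.4% in each of two replicates, 3 SD over the compound average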;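 also: 0% = DMSO untreated cells without growth and 100% = 10 µM 1-NA-PP1 full growth; higher means more yeast growth rescued from 5-FOA killing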); details: S. cerevisiae cbk1-as DSE1-URA3 strain, 5-FOA growth OD615, 2 d; at 50 µM; stronger effect = higher value
[16] = H69AR cells + 2 uM doxorubicin, measured here: viability with 2 uM doxorubicin, stronger effect = lower value
[17] = H69AR cells, compound alone cytotoxicity

Receptor tyrosine-protein kinase erbB-2 (Homo sapiens), sequence (P04626 whole entry, looked up): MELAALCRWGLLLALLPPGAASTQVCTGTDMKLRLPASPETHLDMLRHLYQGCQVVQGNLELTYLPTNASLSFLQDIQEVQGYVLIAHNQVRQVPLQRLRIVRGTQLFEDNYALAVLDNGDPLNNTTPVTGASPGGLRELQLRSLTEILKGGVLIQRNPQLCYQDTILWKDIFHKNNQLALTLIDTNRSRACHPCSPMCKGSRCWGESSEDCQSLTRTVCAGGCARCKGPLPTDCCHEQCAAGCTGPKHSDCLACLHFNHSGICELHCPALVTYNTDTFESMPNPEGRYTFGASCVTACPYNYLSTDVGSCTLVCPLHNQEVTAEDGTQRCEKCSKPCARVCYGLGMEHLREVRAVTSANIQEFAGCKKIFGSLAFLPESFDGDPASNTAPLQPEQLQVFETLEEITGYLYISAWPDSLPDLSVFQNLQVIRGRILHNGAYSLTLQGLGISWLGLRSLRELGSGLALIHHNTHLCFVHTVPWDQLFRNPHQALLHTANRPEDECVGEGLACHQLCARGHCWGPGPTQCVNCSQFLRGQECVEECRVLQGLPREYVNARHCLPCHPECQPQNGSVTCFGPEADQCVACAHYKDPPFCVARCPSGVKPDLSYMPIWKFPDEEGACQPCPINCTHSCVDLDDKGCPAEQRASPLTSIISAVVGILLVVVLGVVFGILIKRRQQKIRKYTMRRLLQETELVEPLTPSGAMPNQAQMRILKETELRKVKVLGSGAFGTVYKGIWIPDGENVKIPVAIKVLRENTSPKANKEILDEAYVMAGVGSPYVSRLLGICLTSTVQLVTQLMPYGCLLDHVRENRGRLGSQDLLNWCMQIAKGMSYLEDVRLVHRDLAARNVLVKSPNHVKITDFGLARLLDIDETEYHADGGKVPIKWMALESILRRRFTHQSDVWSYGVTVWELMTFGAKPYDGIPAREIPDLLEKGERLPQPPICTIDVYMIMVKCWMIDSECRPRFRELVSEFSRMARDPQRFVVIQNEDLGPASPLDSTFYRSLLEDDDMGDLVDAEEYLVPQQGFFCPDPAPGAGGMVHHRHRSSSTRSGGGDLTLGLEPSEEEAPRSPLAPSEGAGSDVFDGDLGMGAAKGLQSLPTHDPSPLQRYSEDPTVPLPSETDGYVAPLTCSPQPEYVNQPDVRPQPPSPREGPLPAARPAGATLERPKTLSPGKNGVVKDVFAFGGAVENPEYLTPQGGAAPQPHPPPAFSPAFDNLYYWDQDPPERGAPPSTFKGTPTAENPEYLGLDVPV

Cc1ccccc1-n1c(Cn2c(=O)sc3ccccc32)nnc1SCC(N)=O
78.6%: viability [6, 16]
96.5%: viability [1]
84.8%: viability [6, 17]
inactive: Her2 level [2] 94.5% | viability [3] 96.5% | viability [4] 92.3% | viability [5] 84.8% | differential viability (reversal) ([6]; H69AR cells + 2 uM doxorubicin) 6.29% | inhibition [7] -6.27% | inhibition [8] -1.97% | growth inhibition [9] -3.65% | growth inhibition [10] -3.06% | viability increase [11] 1.68% | viability [12] 107% | viability [13] 106% | inhibition [14] 0.455% | RAM network inhibition [15] 4.35%

COc1cccc(C2CC(c3ccc(F)cc3)Nc3nc(N)nn32)c1 (stereo not given)
99.9%: viability [6, 16]
103%: viability [6, 17]
100%: viability [1]
inactive: Her2 level [2] 106% | viability [3] 100% | viability [4] 99.9% | viability [5] 103% | differential viability (reversal) ([6]; H69AR cells + 2 uM doxorubicin) 3.04% | inhibition [7] -2.67% | inhibition [8] 14.9% | growth inhibition [9] -3.78% | growth inhibition [10] 4.35% | viability increase [11] -0.39% | viability [12] 102% | viability [13] 95.5% | inhibition [14] 0.725% | RAM network inhibition [15] 5.03%

CCOCCCNC(=O)c1ccc2c(c1)N(Cc1ccccc1)C(=O)CS2=O (stereo not given)
inactive: Her2 level [2] 103% | viability [3] 104% | viability [4] 103% | viability [5] 106% | differential viability (reversal) ([6]; H69AR cells + 2 uM doxorubicin) 10.2% | inhibition [7] 0.13% | inhibition [8] -10.7% | growth inhibition [9] -5.99% | growth inhibition [10] 6.05% | viability increase [11] -0.16% | viability [12] 102% | viability [13] 93.1% | inhibition [14] 1.42% | RAM network inhibition [15] -0.72%
96.1%: viability [6, 16]
104%: viability [1]
106%: viability [6, 17]

CCCCOCCCNC(=O)COc1ccccc1
inactive: Her2 level [2] 104% | viability [3] 103% | viability [4] 102% | viability [5] 94.1% | differential viability (reversal) ([6]; H69AR cells + 2 uM doxorubicin) -2.32% | inhibition [7] -5.54% | inhibition [8] -2.46% | growth inhibition [9] -2.82% | growth inhibition [10] -5.04% | viability increase [11] -1.43% | viability [12] 94.5% | viability [13] 97.5% | inhibition [14] 0.215% | RAM network inhibition [15] -0.62%
96.4%: viability [6, 16]
94.1%: viability [6, 17]
103%: viability [1]

CC(=O)NC(CCS(C)(=O)=O)C(=O)Nc1cccc(C)c1C (stereo not given)
89.5%: viability [1]
91.3%: viability [6, 16]
75.9%: viability [6, 17]
inactive: Her2 level [2] 93.5% | viability [3] 89.5% | viability [4] 86.8% | viability [5] 75.9% | differential viability (reversal) ([6]; H69AR cells + 2 uM doxorubicin) -15.4% | inhibition [7] -5.2% | inhibition [8] 4.33% | growth inhibition [9] -7.1% | growth inhibition [10] -8.2% | viability increase [11] 0.19% | viability [12] 105% | viability [13] 100% | inhibition [14] 0.395% | RAM network inhibition [15] 3.33%

COc1cccc(C2CC(c3ccc(C)cc3)n3nc(N)nc3N2)c1 (stereo not given)
105%: viability [6, 16]
104%: viability [1]
98.2%: viability [6, 17]
inactive: Her2 level [2] 112% | viability [3] 104% | viability [4] 95.3% | viability [5] 98.2% | differential viability (reversal) ([6]; H69AR cells + 2 uM doxorubicin) -7.23% | inhibition [7] -4.1% | inhibition [8] 3.5% | growth inhibition [9] 0.34% | growth inhibition [10] 9.55% | viability increase [11] -1.45% | viability [12] 103% | viability [13] 98.6% | inhibition [14] -0.18% | RAM network inhibition [15] 7.85%

Cn1c(C(=O)NCC2CCCO2)cc2c(=O)n(C)c3ccccc3c21 (stereo not given)
95%: viability [1]
inactive: Her2 level [2] 89% | viability [3] 95% | viability [4] 84.8% | viability [5] 83.6% | differential viability (reversal) ([6]; H69AR cells + 2 uM doxorubicin) 8.52% | inhibition [7] -2.31% | inhibition [8] 2.17% | growth inhibition [9] -6.67% | growth inhibition [10] 12.4% | viability increase [11] -4.43% | viability [12] 92.9% | viability [13] 90.7% | inhibition [14] 2.33% | RAM network inhibition [15] 0.71%
83.6%: viability [6, 17]
75.1%: viability [6, 16]

COc1cccc(-c2nc3n(n2)C(c2ccccc2Cl)C(C(N)=O)=C(C)N3)c1 (stereo not given)
90.4%: viability [6, 17]
75.8%: viability [6, 16]
91%: viability [1]
inactive: Her2 level [2] 94% | viability [3] 91% | viability [4] 74.3% | viability [5] 90.4% | differential viability (reversal) ([6]; H69AR cells + 2 uM doxorubicin) 14.6% | inhibition [7] -0.8% | inhibition [8] -5.17% | growth inhibition [9] -7.99% | growth inhibition [10] -0.24% | viability increase [11] -3.31% | viability [12] 82.8% | viability [13] 82.2% | inhibition [14] 0.735% | RAM network inhibition [15] 3.45%

S=c1[nH]nc(-c2ccccc2)n1C1C=CCCC1 (stereo not given)
inactive: Her2 level [2] 104% | viability [3] 95.5% | viability [4] 97.4% | viability [5] 85% | differential viability (reversal) ([6]; H69AR cells + 2 uM doxorubicin) 0.65% | inhibition [7] 1.56% | inhibition [8] -6.33% | growth inhibition [9] 2.92% | growth inhibition [10] -1.09% | viability increase [11] -1.61% | viability [12] 102% | viability [13] 101% | inhibition [14] 1.67% | RAM network inhibition [15] 2.63%
95.5%: viability [1]
84.4%: viability [6, 16]
85%: viability [6, 17]

O=c1oc2c3c4c(cc2cc1-c1nc2ccccc2[nH]1)CCCN4CCC3
80.7%: viability [6, 16]
inactive: Her2 level [2] 65.5% | viability [3] 79.5% | viability [4] 71.7% | viability [5] 83.3% | differential viability (reversal) ([6]; H69AR cells + 2 uM doxorubicin) 2.58% | inhibition [7] -1.95% | inhibition [8] 6% | growth inhibition [9] 4.75% | growth inhibition [10] -0.465% | viability increase [11] -5.62% | viability [12] 87.2% | viability [13] 89.7% | inhibition [14] 1.73% | RAM network inhibition [15] 2.41%
79.5%: viability [1]
83.3%: viability [6, 17]
